Assay [1] relates to MKL-1. Kind of assay: qHTS assay to identify novel small-molecules to repurpose for Merkel cell carcinoma treatment (AID 1296009). Also: nearly all actives have a fitted effect of over 60% in size. The following applies: MCC and control cell lines, CellTiter-Glo viability, 72 h; series mostly up to 46 µM. The gist of the method:
(§1)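 72 hr, 37 degree celsius; NPC 8-pt / MIPE 11-pt dose response; compound pinned in DMSO; CellTiter-Glo, 10 min RT, luminescence; normalized to no-cell and DMSO controls.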

Assay [2] deals with MKL-2. The description is as above. Conditions: MCC and control cell lines, CellTiter-Glo viability, 72 h; series mostly up to 46 µM. The gist of the method:
as §1
On the technique in general: ATP-based viability assays read luminescence as a measure of living cells.

Assay [3] deals with C33A. Kind of assay: Primary qHTS to identify gynecologic anti-cancer compounds using libraries of approved drugs and bioactive compounds (AID 1345084). Also: nearly all actives have a fitted effect of over 55% in size. Conditions: Gynecologic cancer cell panel viability, ATPlite luminescence, 48 h; series mostly up to 57.5 µM. The essentials: (§2)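 48 h compound exposure at 37 C, 5% CO2; five-point qHTS. ATPlite luminescence readout of cell ATP.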
In general terms: In qHTS, concentration-response curves come from the screen itself.

Assay [4] has as its system CASKI. The assay is described as above. Conditions: Gynecologic cancer cell panel viability, ATPlite luminescence, 48 h; series mostly up to 57.5 µM. The essentials:
as §2

The subject of assay [5] is Es-2. The description is as above. The following applies: Gynecologic cancer cell panel viability, ATPlite luminescence, 48 h; series mostly up to 57.5 µM. The gist of the method:
as §2

Assay [6] has as its system HeLa. The description is as above. Conditions: Gynecologic cancer cell panel viability, ATPlite luminescence, 48 h; series mostly up to 57.5 µM. The gist of the method:
as §2

Assay [7] relates to Hek293T. Described as above. The following applies: Gynecologic cancer cell panel viability, ATPlite luminescence, 48 h, control line for the selectivity index; series mostly up to 57.5 µM. The gist of the method: as §2
Assay [8] has as its system JEG-3. The description is as above. Conditions: Gynecologic cancer cell panel viability, ATPlite luminescence, 48 h; series mostly up to 57.5 µM. The gist of the method: as §2
The subject of assay [9] is OV90. The description is as above. The following applies: Gynecologic cancer cell panel viability, ATPlite luminescence, 48 h; series mostly up to 57.5 µM. The essentials:
as §2

Assay [10] relates to PA-1. The description is as above. Conditions: Gynecologic cancer cell panel viability, ATPlite luminescence, 48 h; series mostly up to 57.5 µM. The essentials: as §2
Assay [11] has as its system SKOV3. Described as above. The following applies: Gynecologic cancer cell panel viability, ATPlite luminescence, 48 h; series mostly up to 57.5 µM. The essentials:
as §2

The test system of assay [12] is Tov-21-G. The assay is described as above. Conditions: Gynecologic cancer cell panel viability, ATPlite luminescence, 48 h; series mostly up to 57.5 µM. The gist of the method: as §2
The test system of assay [13] is Tov112D. The description is as above. The following applies: Gynecologic cancer cell panel viability, ATPlite luminescence, 48 h; series mostly up to 57.5 µM. The gist of the method:
as §2

The nature of assay [14]: Drug repurposing screens with cells derived from glioblastoma tumor samples (AID 1345199). Also: nearly all actives have a fitted effect of over 40% in size. The following applies: GBM patient neurospheres viability, ATP luminescence, 48 h. The gist of the method: (§3)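 Four patient lines of CD133+ GBM neurospheres were screened at several concentrations; hits were retested in those lines plus three slower-growing GBM lines, using 48-hour treatment and ATP-based viability.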

Assay [15] concerns astro. The assay is described as above. Conditions: viability, ATP luminescence, 48 h; series mostly up to 45.9 µM. The gist of the method: as §3
The subject of assay [16] is CAOV3. Kind of assay: Primary qHTS to identify gynecologic anti-cancer compounds using libraries of approved drugs and bioactive compounds (AID 1345084). Also: nearly all actives have a fitted effect of over 55% in size. Conditions: Gynecologic cancer cell panel viability, ATPlite luminescence, 48 h; series mostly up to 57.5 µM. The essentials:
as §2

Assay [17] relates to WaGa. Description: qHTS assay to identify novel small-molecules to repurpose for Merkel cell carcinoma treatment (AID 1296009). Also: nearly all actives have a fitted effect of over 60% in size. The following applies: MCC and control cell lines, CellTiter-Glo viability, 72 h; series mostly up to 46 µM. The essentials: as §1
The test system of assay [18] is UISO. Described as above. Conditions: MCC and control cell lines, CellTiter-Glo viability, 72 h; series mostly up to 46 µM. The essentials:
as §1

In assay [19] the test system is NIH3T3. The description is as above. The following applies: MCC and control cell lines, CellTiter-Glo viability, 72 h; at 44.8 µM (top of the series) unless noted. The gist of the method:
as §1

The mark [20] stands for this setting: at 46.1 µM (top of the series), tumour line C.
[21] abbreviates: at 45.9 µM (top of the series), tumour line B.
Where [22] appears, read: at 45.9 µM (top of the series), tumour line D.
Where [23] appears, read: at 20 µM (top of the series), tumour line C.

Records with an inconclusive call do not appear. A number with no mark means an inactive call. The source made the active and inactive calls. Calls follow the shape of the dose curve; as a rule, active = well fitted curve in the direction sought with a large enough effect; inconclusive = small, poorly fitted or top-dose-only effect, or another doubt; inactive = no such curve, though single readings can be large; an effect the other way counts as inactive or inconclusive.
% is scaled to controls: 0 for no effect and ±100 for the full control effect; potency is read from the fitted curve at half-maximal effect.

Turning to `CCCCCCOc1ccccc1C(N)=O`, the Potency entry in assay [1], in assay [2], in assay [3], in assay [4], in [5] and in assay [6] was “inactive” each time. Moreover, the Potency entry in assay [7], in assay [8], in assay [9], in assay [10], in assay [11] and in assay [12] was “inactive” throughout. Further, in assay [13], the Potency result was “inactive”. For the same compound, in assay [14] (setting [20]), the activity, negative = cell killing is -6.65%. Also, the Potency in assay [14] (tumour line A) and in assay [15] was 14.1 µM (active) throughout.

Take `CC1(C)[C@@H](O[C@H]2O[C@H](C(=O)O)[C@@H](O)[C@H](O)[C@H]2O[C@@H]2O[C@H](C(=O)O)[C@@H](O)[C@H](O)[C@H]2O)CC[C@]2(C)[C@H]3C(=O)C=C4[C@@H]5C[C@@](C)(C(=O)O)CC[C@]5(C)CC[C@@]4(C)[C@]3(C)CC[C@@H]12`: the Potency entry in assay [3], in assay [16], in assay [4], in [5], in [6] and in assay [7] was “inactive” throughout. In addition, the Potency result in [8], in assay [9], in assay [10], in assay [12], in [13] and in assay [15] was “inactive” each time. Besides, the activity, negative = cell killing in [14] (setting [21]) was -9.84%; in assay [14] (setting [22]), 5.57%; in [14] (at 46 µM (top of the series), tumour line A) it was -2.05%; in [14] (setting [20]) it was 21.2%.

With `C#CC1(O)CC[C@H]2[C@@H]3CCC4=CCCC[C@@H]4[C@H]3CC[C@@]21C` (stereo partly drawn), the Potency result in assay [3], in assay [16], in assay [4], in assay [5], in assay [6] and in assay [7] was “inactive” throughout. In addition, the Potency entry in assay [8], in assay [9], in [12] and in assay [13] was “inactive” throughout. The activity, negative = cell killing in assay [14] (setting [23]) is -10.1%. Moreover, the Potency in [14] (tumour line A) is 11.2 µM (active).

For the compound `O=C(CS)Nc1ccccc1`, the Potency entry in [17], in assay [3], in [16], in assay [4], in [5] and in assay [6] was “inactive” throughout. In addition, the Potency entry in assay [7], in assay [8], in assay [9], in assay [10], in assay [11] and in [12] was “inactive” in each case. For the same compound, the Potency entry in assay [13] was “inactive”. Also, the activity, negative = cell killing in assay [14] (setting [20]) is -39.6%. In addition, the Potency in assay [14] (tumour line D) is 12.6 µM (active).

With `N=C1N=C(N)c2cc3ccccc3cc21`, the Potency was 38.6 µM (active) in assay [1]; 24.3 µM (active) in assay [2]; 24.3 µM (active) in assay [18]; 31.6 µM (active) in [4]; 39.8 µM (active) in assay [7]; 35.5 µM (active) in [10]. Besides, the Potency in [12] is 35.5 µM (active).

For `CC(C(=O)O)c1ccc(C(=O)c2cccs2)cc1` (stereo not drawn), the Potency result in assay [3], in assay [16], in assay [4], in assay [5], in assay [6] and in assay [7] was “inactive” in each case. Besides, the Potency result in [8], in [9], in [10], in assay [11], in assay [12] and in assay [13] was “inactive” each time. The activity, negative = cell killing in assay [14] (setting [23]) was 9.23%; in assay [14] (at 21.2 µM (top of the series), tumour line B) it was -14.5%; in assay [14] (at 21.2 µM (top of the series), tumour line D), -0.88%; in assay [14] (at 21.3 µM (top of the series), tumour line A), -13%.

For the compound `CC(=O)O[C@H]1C[C@@]2(C)[C@@H](C[C@@H](O)[C@H]3[C@@]4(C)CC[C@@H](O)[C@@H](C)[C@@H]4CC[C@@]32C)/C1=C(\CCC=C(C)C)C(=O)O`, in [19], the compound was classed as inactive. In addition, the Potency result in assay [3], in assay [16], in [4], in assay [5], in assay [6] and in assay [7] was “inactive” throughout. The Potency result in assay [8], in assay [9], in assay [10], in assay [11], in assay [12] and in assay [13] was “inactive” each time. The activity, negative = cell killing in [14] (setting [21]) is -17.2%; in assay [14] (setting [22]), 1.56%; in [14] (setting [20]), -26.3%.

These data come from PubChem BioAssay (NCATS).
